40 molecules from PubChem BioAssay (NCATS) can be followed below.

Each structure is given as a SMILES string. Records with an inconclusive call do not appear. Values without a mark were called inactive. The source made the active and inactive calls. Calls come from the whole dose curve; as a rule, active = well fitted inhibition curve with a large enough effect; inconclusive = small, poorly fitted or top-dose-only effect; inactive = no such curve, though single readings can be large or run the other way.
Potency is the fitted concentration of half-maximal effect.

This experiment is described as follows: BET inhibitor-based combinations targeting novel dependencies in MECOM-rearranged (r) AML: OCI-AML3 cell line (AID 2202232). Note: nearly all actives have a fitted effect of over 35% in size. Conditions: CellTiter-Glo luminescence, 48 h; Potency: OCI-AML3 viability; series mostly up to 46 µM; viability (% of control): at the top concentration. The text has this:
Ecotropic viral insertion site 1 (EVI1) is located on chromosome 3q26.2 as part of the MECOM (MDS and EVI1 complex) locus. Under normal hematopoiesis, EVI1 is a regulator of hematopoietic stem cell maintenance and self-renewal and EVI1 levels decrease as the cells differentiate. In approximately 5-10% of de novo acute myeloid leukemia (AML) EVI1 is aberrantly expressed, including Chromosomal inv(3)(q21;q26.2) or t(3;3)(q21;q26.2) alterations (MECOM-r) that account for about 50% of AML with EVI1 overexpression 31. AMLs with high levels of EVI1 have a poor prognosis and an overall survival time averaging between 10-14 months. EVI1 overexpression confers resistance in leukemia cells, highlighting the need to develop new targeted therapies for EVI1 overexpressing AMLs.
Here, we performed an unbiased chemical drug screening by evaluating the single agent activity of a collection of 2,480 oncology-focused, approved and investigational drugs (NCATS Mechanism Interrogation Plates, MIPE v5.0) against a panel of seven AML cell lines. These included four MECOM-r cell-lines (AML-191, AML-194, UCSD-AML1 and HNT-34) and three non-MECOM-r AMLs (MV4-11, OCI-AML3 and SET-2). Exploiting the mechanistic redundancy built in the library, we identified target-level sensitivities in MECOM-r AML cells and relative activity as compared to other AML subtypes.
A collection of 2480 mechanistically annotated dugs (MIPE v5.0) was used to screen four 3q26.2 rearranged AML cell lines and three non-3q26.2 rearranged AML cell lines. This library purposely exploits redundancy by including multiple inhibitors of key onco-targets, while simultaneously encompassing mechanistic diversity, targeting more than 800 distinct mechanisms of action. Briefly, cells were seeded in 5 uL of growth media using a Multidrop Combi dispenser into 1536 well white polystyrene tissue culture treated plates (Corning) at a density of 500cells/well. For each cell-line, for each of the 2480 drugs in MIPE v5.0 library, an 11-point dose curve was generated via a 1536 pin-tool. Plates were incubated for 48 hr at standard incubator conditions, covered by a stainless steel gasketed lid to prevent evaporation. Cell viability was determined by luminescence based, Cell Titer Glo assay (Promega). In detail, 3 uL of Cell Titer Glo were added to each well and plates were incubated at room temperature for 15 min with a stainless-steel lid in place. Luminescence readings were taken using a Viewlux (PerkinElmer) with a 2 s exposure time per plate. Compound dose-response curves were normalized to DMSO and empty well controls on each plate. Quantitative drug activity data from dose-response curves was determined utilizing area Under the Curve (AUC) and Z-transformed AUC (Z-AUC, a mean-centering transformation applied to each individual cell-line screened).
For orientation: In ATP-based viability assays light output follows the ATP content of the culture.
Consider `COc1cc(O)c2c(c1)C1OC1C[C@H](O)[C@H](O)C(=O)C=CC[C@H](C)OC2=O` (stereo not given in full), for which the Potency is 0.742 µM (active).
On to `CN1CCN(C(=O)c2ccc(-c3ccc4c(C=O)c(O)ccc4c3)s2)CC1`, for which the Potency was 26.3 µM (active).
Consider `COC(=O)N[C@H](C(=O)N1CCC[C@H]1c1ncc(-c2ccc(-c3ccc(-c4cnc([C@@H]5CCCN5C(=O)[C@@H](NC(=O)OC)C(C)C)[nH]4)cc3)cc2)[nH]1)C(C)C`, for which the “viability (% of control)” value is 89.4%.
Turning to `CC(=O)c1cc2c(o1)C(=O)c1ccccc1C2=O`, the Potency is 2.63 µM (active).
With `Cc1nnn(C)c1-c1cnc2c3ccc(C(C)(C)O)cc3n([C@H](c3ccccc3)C3CCOCC3)c2c1`, the Potency was 0.0059 µM (active).
Still for that read-out and setting: for `COCCn1c2c([n+](Cc3cnccn3)c1C)C(=O)c1ccccc1C2=O` the value was 0.0525 µM (active).
For `C[C@H]1[C@H](C)CC[C@]2(C(=O)O)CC[C@]3(C)C(=CC[C@@H]4[C@@]5(C)C[C@@H](O)[C@H](O)[C@@](C)(CO)[C@@H]5CC[C@]43C)[C@H]12`, the “viability (% of control)” value is 98.4%.
With `C=C[C@H]1CN2CCC1C[C@@H]2C(O)c1ccnc2ccc(OC)cc12` (stereo not given in full), the “viability (% of control)” value was 108%.
For the molecule `Cn1ncc(Cl)c1-c1cc(C(=O)N[C@H](CN)Cc2ccc(F)c(F)c2)sc1Cl`, the Potency was 18.6 µM (active).
Regarding `CCC(=C/[C@H](C)C/C=C/C(C)=C/[C@@H](C)C(=O)[C@@H](C)[C@H](O)[C@@H](C)C/C(C)=C/C(=O)O)/C=C/[C@@H]1OC(=O)C=C[C@@H]1C`, the Potency was 0.0042 µM (active).
In the case of `NC(=O)c1ccc2nc(-c3ccc(C4(N)CCC4)cc3)c(-c3ccccc3)n2n1`, the Potency is 13.2 µM (active).
Take `COCCOC(=O)N1CCN(S(=O)(=O)c2cc(F)c(Oc3ccc(Cl)cc3)c(F)c2)C(C(=O)NO)C1` (stereo not given): the Potency is 14.8 µM (active).
As to `Nc1ccn([C@@H]2O[C@H](CO)[C@@H](O)[C@H]2O)c(=O)n1`, the “viability (% of control)” value is 98.5%.
`Nc1nc2c(c(=O)[nH]1)N1CN(c3ccc(C(=O)N[C@@H](CCC(=O)O)C(=O)O)cc3)CC1CN2` (stereo not given in full): the Potency is 1.66 µM (active).
Turning to `COc1cc([C@@H]2c3cc4c(cc3[C@@H](O[C@@H]3O[C@@H]5CO[C@@H](C)O[C@@H]5[C@H](O)[C@@H]3O)[C@H]3COC(=O)[C@H]23)OCO4)cc(OC)c1O`, the Potency was 0.934 µM (active).
Turning to `C=CC(=O)Nc1cccc(Oc2nc(Nc3ccc(N4CCN(C)CC4)cc3)nc3ccsc23)c1`, the Potency is 10.5 µM (active).
With `COc1cc(C(N)=O)ccc1NC(=O)[C@@H]1N[C@@H](CC(C)(C)C)[C@@]2(C(=O)Nc3cc(Cl)ccc32)[C@H]1c1cccc(Cl)c1F`, the Potency is 0.934 µM (active).
For the molecule `CCCc1cc(C(=O)N[C@H](Cc2ccc(-c3cccc(OC(F)(F)F)c3)nc2)C(=O)N[C@@H]2CCNC2)sc1C`, the Potency is 20.9 µM (active).
With `CCCCCCCCCCCC(CC1OC(=O)C1CCCCCC)OC(=O)C(CC(C)C)NC=O` (stereo not given), the “viability (% of control)” value is 71.6%.
Consider `NS(=O)(=O)c1ccc(NC(=S)N2CCN(C/C=C/c3ccccc3)CC2)cc1`, for which the Potency is 20.9 µM (active).
In the case of `C[C@H]1C[C@@H](n2c(Nc3ccc(OC(F)(F)F)cc3)nc3cc(CCC(=O)O)ccc32)CC(C)(C)C1`, the Potency was 20.9 µM (active).
`O=C(O)/C(S)=C/c1ccc(I)cc1`: the “viability (% of control)” value is 97.4%.
In the case of `Cc1ccc(NS(=O)(=O)c2ccc3c(c2)C2C=CCC2C(c2ccc(C(=O)O)cc2)N3)cc1C` (stereo not given), the “viability (% of control)” value was 114%.
On to `Clc1ccc(-c2nc3sccn3c2/C=N/OCc2ccc(Cl)c(Cl)c2)cc1`, for which the “viability (% of control)” value was 101%.
In the case of `C=CC(=O)N1CCC(C2CCNc3c(C(N)=O)c(-c4ccc(Oc5ccccc5)cc4)nn32)CC1` (stereo not given), the Potency is 13.2 µM (active).
The same measure, in the same setting: for `C[C@@H](Oc1cc(C(=O)Nc2ccc(C(=O)N3CCN(C)CC3)cc2)nnc1N)c1c(Cl)ccc(F)c1Cl` the value was 5.9 µM (active); for `CNC(=O)CCc1cc(-c2ccc(-c3ccc(C(F)(F)F)cc3)cc2)n(-c2ccc(N3CCNCC3)cc2)n1`, 5.9 µM (active).
For `Nc1ccc(F)cc1NC(=O)c1ccc(CNC(=O)/C=C/c2cccnc2)cc1`, the Potency is 4.17 µM (active).
With `CC(C)(O)[C@H]1CC[C@@](C)([C@H]2[C@@H](O)C[C@@]3(C)[C@@H]4C[C@H](O[C@@H]5O[C@H](CO)[C@@H](O)[C@H](O)[C@H]5O)[C@H]5C(C)(C)[C@@H](O[C@@H]6OC[C@@H](O)[C@H](O)[C@H]6O)CC[C@@]56C[C@@]46CC[C@]23C)O1`, the “viability (% of control)” value was 114%.
For the molecule `c1ccc(-c2cc(CCC3CCNCC3)c3ccccc3n2)cc1`, the Potency was 20.9 µM (active).
In the case of `Cc1ccc(F)c(NC(=O)Nc2ccc(-c3cccc4[nH]nc(N)c34)cc2)c1`, the Potency was 18.6 µM (active).
For the molecule `CCC(C(=O)O)C1CCC(C)C(C(C)C(O)C(C)C(=O)C(CC)C2OC3(C=CC(O)[C@@]4(CC[C@](C)(C5CC[C@@](O)(CC)C(C)O5)O4)O3)C(C)CC2C)O1` (stereo not given in full), the Potency was 1.48 µM (active).
Turning to `CN1C(=O)N[C@H](Cc2c[nH]c3c(Cl)cccc23)C1=O`, the “viability (% of control)” value was 85.3%.
With `CS[C@H]1SC[C@@H]2C(=O)N(C)[C@H](C(C)C)C(=O)OC[C@H](NC(=O)c3cnc4ccccc4n3)C(=O)N[C@H](C)C(=O)N(C)[C@H]1C(=O)N(C)[C@H](C(C)C)C(=O)OC[C@H](NC(=O)c1cnc3ccccc3n1)C(=O)N[C@H](C)C(=O)N2C`, the Potency is 0.0047 µM (active).
For the molecule `Nc1cc(C(F)(F)F)c(-c2nc(N3CCOCC3)nc(N3CCOCC3)n2)cn1`, the Potency is 3.72 µM (active).
On the same count and under the same terms, the result for `CN1CCN(c2ccc3nc(-c4cc(C(C)(C)C)c(OCCCC(=O)NCCCN=[N+]=[N-])c(C(C)(C)C)c4)[nH]c3c2)CC1` reads 10.5 µM (active); that for `COCCOC(=O)C1=C(C)NC2=C(C(=O)CC(c3ccccc3OC)C2)C1c1cccc(O)c1` (stereo not given), 7.42 µM (active).
In the case of `Nc1nc(F)nc2c1ncn2C1OC(COP(=O)(O)O)C(O)C1O` (stereo not given), the Potency is 18.6 µM (active).
For the molecule `Cc1cc(C(=O)Nc2cc(Nc3ccc4c(/C=C/c5ccccn5)n[nH]c4c3)ccc2F)n(C)n1`, the Potency is 18.6 µM (active).
For the molecule `CN(C)C[C@@H]1CCn2cc(c3ccccc32)C2=C(C(=O)NC2=O)c2cn(c3ccccc23)CCO1`, the Potency is 20.9 µM (active).
